Assay results from publication PMC11062922 (Nature Chemical Biology, 2023).
Like-named read-outs stand apart in the source and are kept apart here.

Tests used:
Set-up in all cases: species or system human, MV4-11 + K-562 + COLO205 + SK-N-BE2 + OVCAR-8
DDR1 = settings: read-out: apparent Kd, n = 1
TEC = settings: read-out: apparent Kd, n = 1
AKT3 = settings: read-out: apparent Kd; compound concentrations: 100 nM and 1000 nM (sheet 'Samples'), CATDS: 0.185643756681795; n = 1
ACVR1 = settings: read-out: apparent Kd, compound concentrations: 100 nM and 1000 nM (sheet 'Samples'), n = 1
MAP4K2 = settings: read-out: apparent Kd, n = 1
MAP4K3 = settings: read-out: apparent Kd, compound concentrations: 100 nM and 1000 nM (sheet 'Samples'), n = 1
MAP4K5 = settings: read-out: apparent Kd, compound concentrations: 100 nM and 1000 nM (sheet 'Samples'), n = 1
MAPK11 = settings: read-out: apparent Kd, compound concentrations: 100 nM and 1000 nM (sheet 'Samples'), n = 1
NEK9 = settings: read-out: apparent Kd, compound concentrations: 100 nM and 1000 nM (sheet 'Samples'), n = 1
PIK3C2A = settings: read-out: apparent Kd; compound concentrations: 100 nM and 1000 nM (sheet 'Samples'), CATDS: 5.9586884702388498E-3; n = 1
PIK3C3 = settings: read-out: apparent Kd; compound concentrations: 100 nM and 1000 nM (sheet 'Samples'), CATDS: 6.1778157574045199E-3; n = 1
PIM2 = settings: read-out: apparent Kd; compound concentrations: 100 nM and 1000 nM (sheet 'Samples'), CATDS: 4.10108684490637E-3; n = 1
RPS6KA1 = settings: read-out: apparent Kd, compound concentrations: 100 nM and 1000 nM (sheet 'Samples'), n = 1
SLK = settings: read-out: apparent Kd, compound concentrations: 100 nM and 1000 nM (sheet 'Samples'), n = 1
STK11 = settings: read-out: apparent Kd; compound concentrations: 100 nM and 1000 nM (sheet 'Samples'), CATDS: 3.27350856558018E-3; n = 1
SYK = settings: read-out: apparent Kd, n = 1
TGFBR1 = settings: read-out: apparent Kd, n = 1
TP53RK = settings: read-out: apparent Kd; compound concentrations: 100 nM and 1000 nM (sheet 'Samples'), CATDS: 3.61485371112703E-3; n = 1
STK26 = settings: read-out: apparent Kd; compound concentrations: 100 nM and 1000 nM (sheet 'Samples'), CATDS: 6.0521031511701004E-3; n = 1
[1] = compound concentrations:100 nM and 1000 nM (sheet 'Samples')

CN1C[C@@H]2Cn3c(c(C4=C(c5cn(C)c6ccccc56)C(=O)NC4=O)c4ccccc43)C[C@H]2C1.Cl [RO0320234-001]
potency estimated from few doses (DDR1; [1]): 1520 nM | potency estimated from few doses (TEC; [1]): 1190 nM

CCn1c(-c2nonc2N)nc2c(C#CC(C)(C)O)nc(CN3CCCC3)cc21 [GSK1000163A]
potency estimated from few doses (AKT3): 1430 nM

O=C1NC(=O)C(N2CCc3ccccc32)=C1c1ccccc1Cl [SB-373598]
potency estimated from few doses (TEC; [1]): 904 nM

Cn1ncc2c(N)ncnc21 [SKF-18267]
potency estimated from few doses (ACVR1; CATDS: 5.7443356978904197E-3): 627 nM | potency estimated from few doses (DDR1; compound concentrations: 100 nM and 1000 nM (sheet 'Samples'), CATDS: 4.82198778497934E-3): 876 nM | potency estimated from few doses (MAP4K2; compound concentrations: 100 nM and 1000 nM (sheet 'Samples'), CATDS: 4.7977079984097802E-3): 885 nM | potency estimated from few doses (MAP4K3; CATDS: 3.8804201859816102E-3): 1450 nM | potency estimated from few doses (MAP4K5; CATDS: 3.7006195337176699E-3): 1650 nM | potency estimated from few doses (MAPK11; CATDS: 4.4454363185357799E-3): 1040 nM | potency estimated from few doses (NEK9; CATDS: 5.3187042778019703E-3): 722 nM | potency estimated from few doses (PIK3C2A): 587 nM | potency estimated from few doses (PIK3C3): 552 nM | potency estimated from few doses (PIM2): 1260 nM | potency estimated from few doses (RPS6KA1; CATDS: 4.0621123256608799E-3): 1290 nM | potency estimated from few doses (SLK; CATDS: 4.0721330084515098E-3): 1280 nM | potency estimated from few doses (STK11): 2430 nM | potency estimated from few doses (SYK; compound concentrations: 100 nM and 1000 nM (sheet 'Samples'), CATDS: 5.7016392995471003E-3): 635 nM | potency estimated from few doses (TEC; compound concentrations: 100 nM and 1000 nM (sheet 'Samples'), CATDS: 5.5600102138742497E-3): 665 nM | potency estimated from few doses (TGFBR1; compound concentrations: 100 nM and 1000 nM (sheet 'Samples'), CATDS: 5.0317884305657503E-3): 804 nM | potency estimated from few doses (TP53RK): 1760 nM

COc1ccc(Nc2ncc(C#N)c(Nc3ccccc3C(N)=O)n2)cc1N1CCN(C)CC1.Cl [GSK1558669A]
potency estimated from few doses (DDR1; compound concentrations: 100 nM and 1000 nM (sheet 'Samples'), CATDS: 8.5132006877523293E-3): 319 nM | potency estimated from few doses (MAP4K3; CATDS: 1.16453060646116E-2): 123 nM | potency estimated from few doses (MAP4K5; CATDS: 7.4217938627351198E-3): 546 nM | potency estimated from few doses (NEK9; CATDS: 1.04770728264292E-2): 164 nM | potency estimated from few doses (RPS6KA1; CATDS: 1.0869541528388701E-2): 148 nM | potency estimated from few doses (SLK; CATDS: 1.35175429318502E-2): 84.7 nM | potency estimated from few doses (STK26): 1650 nM | potency estimated from few doses (SYK; compound concentrations: 100 nM and 1000 nM (sheet 'Samples'), CATDS: 6.16985372159695E-3): 1440 nM

CCOC(=O)N1CCC(n2cnc(-c3ccc(F)cc3)c2-c2ccnc(N)n2)CC1 [SB-219952]
potency estimated from few doses (DDR1; compound concentrations: 100 nM and 1000 nM (sheet 'Samples'), CATDS: 1.23341339187386E-2): 531 nM | potency estimated from few doses (TEC; compound concentrations: 100 nM and 1000 nM (sheet 'Samples'), CATDS: 8.8843344260598894E-3): 1200 nM

Cc1ccc(Nc2ccnc(Nc3ccc4c(c3)CS(=O)(=O)C4)n2)cc1O.Cl [GW579362A]
potency estimated from few doses (ACVR1; CATDS: 3.1800553905839801E-2): 1030 nM

COc1cccc2c(-c3ccncc3)c(-c3ccc(F)cc3)nn12 [GW468513X]
potency estimated from few doses (MAPK11; CATDS: 3.7828559303077401E-2): 1640 nM | potency estimated from few doses (TGFBR1; compound concentrations: 100 nM and 1000 nM (sheet 'Samples'), CATDS: 4.1244315663660498E-2): 1080 nM

Cl.ON=C1CCc2cc(-c3nc(C4CCNCC4)[nH]c3-c3ccncc3)ccc21 [SB-614067-R]
potency estimated from few doses (TGFBR1; [1]): 1170 nM

Cc1cccc(Nc2nc(N[C@H]3CCCC[C@H]3N)ncc2C(N)=O)c1.Cl [GSK986310C]
potency estimated from few doses (MAP4K2; [1]): 2080 nM | potency estimated from few doses (SYK; [1]): 79.7 nM
